The list shows a part of the results. A number with no mark means an inactive call. The source made the active and inactive calls. No stated cut-off is given here; in the data, active means activation above about 18%; inactive means the rest.

This experiment can be described thus: activation of mu-delta opioid heterodimer signal – cell-based, luminescence, counter-screen for HTR5A agonist project (AID 504913). To be noted: U2OS counter-screen cells, complementation luminescence, 3 h; at 9.3 µM; stronger effect = higher value.
As to `CN1c2ccc(C=O)c3c(C=O)ccc(c23)N(C)C1(C)C`, the activation was 107% (active).
With `c1cc(-c2nn[nH]n2)ccc1CN1CCCCC1` the figure was 0.2%.
With `O=C(Nc1ccc(C(=O)N2CCOCC2)cc1)Nc1cccc(C(F)(F)F)c1` the figure was 0.41%; with `CC1(C)C2CCC1(CS(=O)(=O)NCCc1c[nH]c3ccccc13)C(=O)C2` (centres undefined), 0.82%; with `CC(=O)COc1ccc2c(-c3ccccc3)cc(=O)oc2c1`, 63.2% (active).
The figure for `Cc1ccc(-c2csc(SCC(=O)Nc3cc(C)on3)n2)cc1` is 0.69%; for `CNc1nnc(-c2ccco2)s1` it is 4.29%; for `CC(C)CC(=O)N/C(N)=N/c1nc2ccccc2s1` it is 5.76%.
`COc1ccc2[nH]cc(CCN3C(=O)c4ccc(C(=O)O)cc4C3=O)c2c1`: the activation is 1.66%.
The figure for `Cc1c(C(=O)OCC(=O)N2CCCC2=O)oc2ccccc12` is 1.27%; for `CNC(=S)N/N=C/c1ccc(OCc2ccccc2)c(Br)c1` it is -1.02%; for `COc1cccc(OCC(=O)Nc2ccccc2C(N)=O)c1` it is 0.46%.
On to `COc1cc2c(-c3ccc4c(c3)OCO4)c(-c3ccsc3)oc(=O)c2cc1OC`, for which the activation is -2.61%.
Consider `C/C(=N\NC(=O)CNc1cccc2ccccc12)c1ccc(Br)s1`, for which the activation was -1.65%.
With `CC1CCN(S(=O)(=O)c2nnc(NC(=O)COc3ccccc3F)s2)CC1` the figure was 3.72%; with `COc1ccc(S(=O)(=O)N2CCN(CC(=O)N3c4ccccc4CC3C)CC2)cc1OC` (centres undefined), 4.47%; with `c1ccc(-n2nc3ccccc3n2)cc1`, 2.66%.
The figure for `COC(=O)c1cc(S(=O)(=O)N2CCN(c3cc(C)ccc3C)CC2)c[nH]1` is 0.96%; for `O=C(c1cccnc1)N(c1cc2sc(=O)oc2c2ccccc12)S(=O)(=O)c1ccccc1` it is 4.54%; for `O=C(OC12CC3CC(CC(C3)C1)C2)c1ccc(NCc2cc(O)ccc2O)cc1` it is 8.31%.
Take `COc1c(Cl)cc(C(=O)Nc2ccc(Cl)cn2)cc1Cl`: the activation was 9.05%.
Turning to `CCn1nc(C(=O)OCC(=O)N2c3ccccc3CC2C)c2ccccc2c1=O` (centres undefined), the activation is 1.02%.
`CCC(C)NC(=O)CCCc1ccccc1` (centres undefined): the activation was 1.02%.
With `COc1ccc(/C=C(\C#N)c2c[nH]c3ccccc23)cc1` the figure was 6.75%.

These data come from PubChem BioAssay AID504913 (The Scripps Research Institute Molecular Screening Center, 2011).
